According to PubChem BioAssay (NCATS):
Records with an inconclusive call do not appear. A call without a number means that no potency is given here. The source made the active and inactive calls. Calls follow the shape of the dose curve; as a rule, active = well fitted inhibition curve with a large enough effect; inconclusive = small, poorly fitted or top-dose-only effect; inactive = flat fitted curve, though single readings scatter.

Test: Primary qHTS for inhibitors of nuclear receptor binding SET domain protein 2 (NSD2) in an isogenic RCH-ACV NSD2 p.E1099K mutant (9B) (AID 1645876); also: nearly all actives have a fitted effect of over 70% in size
Details: RCH-ACV (leukaemia line) NSD2 E1099K (9B) viability, CellTiter-Glo, 72 h; series mostly up to 44.9 µM
Potency is read from the fitted curve at half-maximal effect.

| SMILES | Potency | activity change, negative = viability loss |
| --- | --- | --- |
| CN[C@H]1[C@H](O)[C@H](O[C@@H]2[C@@H](O)[C@H](O[C@H]3O[C@H]([C@H](C)O)[C@@H](O)[C@H](O)[C@H]3N)[C@@H](N)C[C@H]2N)OC[C@@]1(C)O | inactive | – |
| CN(C(=O)Cc1ccccc1)C(CN1CCCC1)c1ccccc1 (stereo not drawn) | inactive | – |
| CN(C)CCc1c[nH]c2ccc(CN3CCN(C)S3(=O)=O)cc12 | inactive | – |
| COC1CC(OC2CCC3(C)C(CCC4C3CCC3(C)C(C5=CC(=O)OC5)C(OC(C)=O)CC43O)C2)OC(C)C1OC1OC(CO)C(O)C(O)C1O (stereo not drawn) | 483 nM (active) | – |
| CCCN1CCO[C@H]2c3cc(O)ccc3OC[C@@H]21 | inactive | – |
| C/C=C(\C)C(=O)O[C@H]1[C@H](OC(C)=O)[C@]2(CO)[C@H](O)[C@H](O)[C@]3(C)C(=CCC4[C@@]5(C)CC[C@H](O[C@@H]6O[C@H](C(=O)O)[C@@H](O)[C@H](O[C@@H]7OC[C@H](O)[C@H](O[C@@H]8OC[C@H](O)[C@H](O)[C@H]8O)[C@H]7O)[C@H]6O[C@@H]6O[C@H](CO)[C@@H](O)[C@H](O)[C@H]6O)C(C)(C)C5CC[C@]43C)[C@@H]2CC1(C)C (stereo partly drawn) | – | -4.86% [at 9.23 µM] (inactive) |
| C[C@@H]1C(=O)O[C@H]2[C@H](O)[C@@]34[C@@H]5OC(=O)[C@@]3(O[C@@H]3OC(=O)[C@@H](O)[C@@]34[C@H](C(C)(C)C)[C@H]5O)[C@@]12O | inactive | – |
| C=C1[C@@H]2CC[C@@]3(C)[C@H](c4ccoc4)OC(=O)C[C@]13O[C@H]1CC(=O)C(C)(C)[C@H](C(OC(C)=O)C(=O)OC)[C@]12C (stereo partly drawn) | inactive | – |
